{
  "source": "paper PMC8384837",
  "about": "“Expanding the binding specificity for RNA recognition by a PUF domain”",
  "test_in_all_cases": "yeast three-hybrid, YBZ-1, SC-Leu-His + 0.5 mM 3-AT, 4 days",
  "settings_in_all_cases": "tags: N-Gal4 AD-HA kept; label: inside an RPR1-promoter hybrid RNA with tandem MS2 sites; ssRNA",
  "key": {"PUM1 PUF domain R8-IWR": {"target": "PUM1 PUF domain R8-IWR (Homo sapiens, UniProt Q14671 828-1176, N1122I;Y1123W;Q1126R)", "sequence (Q14671 828-1176 N1122I/Y1123W/Q1126R)": "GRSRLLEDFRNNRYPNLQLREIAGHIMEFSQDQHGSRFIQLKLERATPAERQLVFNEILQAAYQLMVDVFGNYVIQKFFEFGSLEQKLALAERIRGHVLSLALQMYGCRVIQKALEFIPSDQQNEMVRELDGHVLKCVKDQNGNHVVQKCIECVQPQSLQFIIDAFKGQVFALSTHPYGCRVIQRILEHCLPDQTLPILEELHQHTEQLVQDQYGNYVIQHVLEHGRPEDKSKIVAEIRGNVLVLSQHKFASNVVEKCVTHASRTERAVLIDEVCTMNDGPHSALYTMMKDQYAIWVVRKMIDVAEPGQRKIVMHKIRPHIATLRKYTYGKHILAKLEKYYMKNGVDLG", "method_in_brief": "(§1)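 The interaction score is the logarithmic change in variant frequency from input to selection. It uses log2, with a pseudocount of 1 for absent variants, and frequencies came from PCR-amplified, Illumina-sequenced repeat regions. The libraries were Pumilio-1 PUF domains randomized at the three base-contacting residues per repeat, co-expressed with matching RNA elements in strain YBZ-1 (LexA–MS2 coat fusion, HIS3 reporter). Plating lasted four days on SC-Leu (input) or SC-Leu-His + 0.5 mM 3-AT (selection).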"}, "PUM1 PUF domain R5-EVC": {"target": "PUM1 PUF domain R5-EVC (Homo sapiens, UniProt Q14671 828-1176, C1007E;R1008V;Q1011C)", "sequence (Q14671 828-1176 C1007E/R1008V/Q1011C)": "as the sequence (Q14671 828-1176 N1122I/Y1123W/Q1126R) above, with C180E, R181V, Q184C, I295N, W296Y, R299Q counted along it", "method_in_brief": "as §1"}, "PUM1 PUF domain R5-RYR": {"target": "PUM1 PUF domain R5-RYR (Homo sapiens, UniProt Q14671 828-1176, C1007R;R1008Y;Q1011R)", "sequence (Q14671 828-1176 C1007R/R1008Y/Q1011R)": "as the sequence (Q14671 828-1176 N1122I/Y1123W/Q1126R) above, with C180R, R181Y, Q184R, I295N, W296Y, R299Q counted along it", "method_in_brief": "as §1"}, "PUM1 PUF domain R7-RRS": {"target": "PUM1 PUF domain R7-RRS (Homo sapiens, UniProt Q14671 828-1176, S1079R;N1080R;E1083S)", "sequence (Q14671 828-1176 S1079R/N1080R/E1083S)": "as the sequence (Q14671 828-1176 N1122I/Y1123W/Q1126R) above, with S252R, N253R, E256S, I295N, W296Y, R299Q counted along it", "method_in_brief": "as §1"}, "PUM1 PUF domain R4-MNG": {"target": "PUM1 PUF domain R4-MNG (Homo sapiens, UniProt Q14671 828-1176, N971M;H972N;Q975G)", "sequence (Q14671 828-1176 N971M/H972N/Q975G)": "as the sequence (Q14671 828-1176 N1122I/Y1123W/Q1126R) above, with N144M, H145N, Q148G, I295N, W296Y, R299Q counted along it", "method_in_brief": "as §1"}, "PUM1 PUF domain R4-ARM": {"target": "PUM1 PUF domain R4-ARM (Homo sapiens, UniProt Q14671 828-1176, N971A;H972R;Q975M)", "sequence (Q14671 828-1176 N971A/H972R/Q975M)": "as the sequence (Q14671 828-1176 N1122I/Y1123W/Q1126R) above, with N144A, H145R, Q148M, I295N, W296Y, R299Q counted along it", "method_in_brief": "as §1"}, "PUM1 PUF domain R1-RTR": {"target": "PUM1 PUF domain R1-RTR (Homo sapiens, UniProt Q14671 828-1176, S863R;R864T;Q867R)", "sequence (Q14671 828-1176 S863R/R864T/Q867R)": "as the sequence (Q14671 828-1176 N1122I/Y1123W/Q1126R) above, with S36R, R37T, Q40R, I295N, W296Y, R299Q counted along it", "method_in_brief": "as §1"}, "PUM1 PUF domain R5-KYV": {"target": "PUM1 PUF domain R5-KYV (Homo sapiens, UniProt Q14671 828-1176, C1007K;R1008Y;Q1011V)", "sequence (Q14671 828-1176 C1007K/R1008Y/Q1011V)": "as the sequence (Q14671 828-1176 N1122I/Y1123W/Q1126R) above, with C180K, R181Y, Q184V, I295N, W296Y, R299Q counted along it", "method_in_brief": "as §1"}, "PUM1 PUF domain R2-IWD": {"target": "PUM1 PUF domain R2-IWD (Homo sapiens, UniProt Q14671 828-1176, N899I;Y900W;Q903D)", "sequence (Q14671 828-1176 N899I/Y900W/Q903D)": "as the sequence (Q14671 828-1176 N1122I/Y1123W/Q1126R) above, with N72I, Y73W, Q76D, I295N, W296Y, R299Q counted along it", "method_in_brief": "as §1"}, "PUM1 PUF domain R2-VFR": {"target": "PUM1 PUF domain R2-VFR (Homo sapiens, UniProt Q14671 828-1176, N899V;Y900F;Q903R)", "sequence (Q14671 828-1176 N899V/Y900F/Q903R)": "as the sequence (Q14671 828-1176 N1122I/Y1123W/Q1126R) above, with N72V, Y73F, Q76R, I295N, W296Y, R299Q counted along it", "method_in_brief": "as §1"}, "PUM1 PUF domain R2-VHP": {"target": "PUM1 PUF domain R2-VHP (Homo sapiens, UniProt Q14671 828-1176, N899V;Y900H;Q903P)", "sequence (Q14671 828-1176 N899V/Y900H/Q903P)": "as the sequence (Q14671 828-1176 N1122I/Y1123W/Q1126R) above, with N72V, Y73H, Q76P, I295N, W296Y, R299Q counted along it", "method_in_brief": "as §1"}},
  "data": [
    {"sequence": "GGCUAGAACUAGUGGAUCCCCCGGCGCCCGGCGGCUCGAGCCCGGGUAAGCGUAAAUAGUCUGCAUGCCGCCGGGCGCCAUGCCUGCAGGUCGACUCUAGAAAACAUG", "values": [
      {"measurement": "binding signal", "setting": "PUM1 PUF domain R8-IWR", "value": "5.25 log2 enrichment (interaction score)"}
    ]},
    {"sequence": "GGCUAGAACUAGUGGAUCCCCCGGCGCCCGGCGGCUCGAGCCCGGGUAAGUGUGAAUAGUCUGCAUGCCGCCGGGCGCCAUGCCUGCAGGUCGACUCUAGAAAACAUG", "values": [
      {"measurement": "binding signal", "setting": "PUM1 PUF domain R5-EVC", "value": "3.25 log2 enrichment (interaction score)"},
      {"measurement": "binding signal", "setting": "PUM1 PUF domain R5-RYR", "value": "2.14 log2 enrichment (interaction score)"}
    ]},
    {"sequence": "GGCUAGAACUAGUGGAUCCCCCGGCGCCCGGCGGCUCGAGCCCGGGUAAGUCUAAAUAGUCUGCAUGCCGCCGGGCGCCAUGCCUGCAGGUCGACUCUAGAAAACAUG", "values": [
      {"measurement": "binding signal", "setting": "PUM1 PUF domain R7-RRS", "value": "4.47 log2 enrichment (interaction score)"}
    ]},
    {"sequence": "GGCUAGAACUAGUGGAUCCCCCGGCGCCCGGCGGCUCGAGCCCGGGUAAGUGUACAUAGUCUGCAUGCCGCCGGGCGCCAUGCCUGCAGGUCGACUCUAGAAAACAUG", "values": [
      {"measurement": "binding signal", "setting": "PUM1 PUF domain R4-MNG", "value": "2.1 log2 enrichment (interaction score)"},
      {"measurement": "binding signal", "setting": "PUM1 PUF domain R4-ARM", "value": "2.37 log2 enrichment (interaction score)"}
    ]},
    {"sequence": "GGCUAGAACUAGUGGAUCCCCCGGCGCCCGGCGGCUCGAGCCCGGGUAAGUGUAAAUUGUCUGCAUGCCGCCGGGCGCCAUGCCUGCAGGUCGACUCUAGAAAACAUG", "values": [
      {"measurement": "binding signal", "setting": "PUM1 PUF domain R1-RTR", "value": "2.2 log2 enrichment (interaction score)"}
    ]},
    {"sequence": "GGCUAGAACUAGUGGAUCCCCCGGCGCCCGGCGGCUCGAGCCCGGGUAAGUGUUAAUAGUCUGCAUGCCGCCGGGCGCCAUGCCUGCAGGUCGACUCUAGAAAACAUG", "values": [
      {"measurement": "binding signal", "setting": "PUM1 PUF domain R5-RYR", "value": "4.47 log2 enrichment (interaction score)"},
      {"measurement": "binding signal", "setting": "PUM1 PUF domain R5-KYV", "value": "4.52 log2 enrichment (interaction score)"}
    ]},
    {"sequence": "GGCUAGAACUAGUGGAUCCCCCGGCGCCCGGCGGCUCGAGCCCGGGUAAGUGUAAAAAGUCUGCAUGCCGCCGGGCGCCAUGCCUGCAGGUCGACUCUAGAAAACAUG", "values": [
      {"measurement": "binding signal", "setting": "PUM1 PUF domain R2-IWD", "value": "2.12 log2 enrichment (interaction score)"},
      {"measurement": "binding signal", "setting": "PUM1 PUF domain R2-VFR", "value": "5.64 log2 enrichment (interaction score)"},
      {"measurement": "binding signal", "setting": "PUM1 PUF domain R2-VHP", "value": "2.73 log2 enrichment (interaction score)"}
    ]},
    {"sequence": "GGCUAGAACUAGUGGAUCCCCCGGCGCCCGGCGGCUCGAGCCCGGGUAAGUGUCAAUAGUCUGCAUGCCGCCGGGCGCCAUGCCUGCAGGUCGACUCUAGAAAACAUG", "values": [
      {"measurement": "binding signal", "setting": "PUM1 PUF domain R5-RYR", "value": "4.57 log2 enrichment (interaction score)"},
      {"measurement": "binding signal", "setting": "PUM1 PUF domain R5-KYV", "value": "5.44 log2 enrichment (interaction score)"}
    ]}
  ]
}
